Assay results reported in PubChem BioAssay AID1159580 (chemical genetic matrix, 2015).
Hit rate of the full screen: of about 5,500 compounds, about 2,000 (36%) were called active. Inconclusive results (about 18%) are left out. Rule as the data show it: active = normalized growth mostly below about 0.91 (no sharp cut-off); inconclusive = no clear call, values can overlap the other calls; inactive = mostly above about 0.92. Some of the results follow.

Assay: chemical genetic growth profiling, strain panel (AID 1159580);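 also: tested at 20 µM; growth read once vehicle control cultures reached saturation at 30 °C; 1 = growth at the plate median or of vehicle wells; lower values mean less growth of the strain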
Conditions: growth OD

Measured: normalized growth

CC(=O)N[C@@H](Cc1c[nH]c2ccccc12)C(=O)O
inactive: S. cerevisiae deletion strains, locus YJR075W, strain HOC1, hits give low values 1 | S. cerevisiae deletion strains, locus YKL009W, strain mrt4, hits give low values 0.981 | S. cerevisiae deletion strains, locus YKL068W, hits give low values 1.01 | S. cerevisiae deletion strains, locus YKL085W, strain MDH1 (second series), hits give low values 1.01 | S. cerevisiae deletion strains, locus YKL085W, strain MDH1, hits give low values 1.01 | S. cerevisiae deletion strains, locus YKL160W, strain elf1, hits give low values 0.962 | S. cerevisiae deletion strains, locus YKL190W, strain CNB1, hits give low values 1 | S. cerevisiae deletion strains, locus YKR001C, strain vps1, hits give low values 1.02 | S. cerevisiae deletion strains, locus YKR026C, strain gcn3, hits give low values 0.987 | S. cerevisiae deletion strains, locus YKR091W, strain srl3, hits give low values 0.977 | S. cerevisiae deletion strains, locus YLL001W, strain dnm1, hits give low values 0.983 | S. cerevisiae deletion strains, locus YLL026W, hits give low values 0.99 | S. cerevisiae deletion strains, locus YLL041C, strain sdh2, hits give low values 1 | S. cerevisiae deletion strains, locus YLR027C, strain aat2, hits give low values 0.994 | S. cerevisiae deletion strains, locus YLR039C, strain RIC1, hits give low values 1.02 | S. cerevisiae deletion strains, locus YLR058C, strain SHM2, hits give low values 1.01 | S. cerevisiae deletion strains, locus YLR102C, strain apc9, hits give low values 1.02 | S. cerevisiae deletion strains, locus YLR113W, strain HOG1, hits give low values 1 | S. cerevisiae deletion strains, locus YLR221C, strain rsa3, hits give low values 1.01 | S. cerevisiae deletion strains, locus YLR258W, strain gsy2, hits give low values 0.967 | S. cerevisiae deletion strains, locus YLR262C, strain YPT6 (second series), hits give low values 1.02 | S. cerevisiae deletion strains, locus YLR262C, strain YPT6, hits give low values 1.02 | S. cerevisiae deletion strains, locus YLR268W, strain sec22, hits give low values 1.04 | S. cerevisiae deletion strains, locus YLR320W, strain mms22, hits give low values 1.02 | S. cerevisiae deletion strains, locus YLR330W, strain CHS5, hits give low values 1.01 | S. cerevisiae deletion strains, locus YLR342W, strain FKS1 (second series), hits give low values 1.04 | S. cerevisiae deletion strains, locus YLR342W, strain FKS1, hits give low values 0.981 | S. cerevisiae deletion strains, locus YLR357W, strain rsc2, hits give low values 0.983 | S. cerevisiae deletion strains, locus YLR370C, strain arc18, hits give low values 0.995 | S. cerevisiae deletion strains, locus YLR371W, strain rom2, hits give low values 1.03 | S. cerevisiae deletion strains, locus YLR384C, strain iki3, hits give low values 0.984 | S. cerevisiae deletion strains, locus YLR418C, strain cdc73, hits give low values 1.07 | S. cerevisiae deletion strains, locus YML016C, strain PPZ1, hits give low values 1.01 | S. cerevisiae deletion strains, locus YML032C, strain rad52, hits give low values 1.02 | S. cerevisiae deletion strains, locus YML120C, strain ndi1, hits give low values 0.989 | S. cerevisiae deletion strains, locus YML124C, strain tub3, hits give low values 1.02 | S. cerevisiae deletion strains, locus YMR058W, strain fet3, hits give low values 0.988 | S. cerevisiae deletion strains, locus YMR078C, strain ctf18, hits give low values 1.02 | S. cerevisiae deletion strains, locus YMR125W, strain sto1, hits give low values 0.973 | S. cerevisiae deletion strains, locus YMR129W, hits give low values 0.976 | S. cerevisiae deletion strains, locus YMR205C, strain PFK2, hits give low values 0.985 | S. cerevisiae deletion strains, locus YMR223W, strain ubp8, hits give low values 1.02 | S. cerevisiae deletion strains, locus YMR231W, strain pep5, hits give low values 0.978 | S. cerevisiae deletion strains, locus YMR263W, strain SAP30, hits give low values 0.998 | S. cerevisiae deletion strains, locus YMR307W, strain GAS1, hits give low values 0.959 | S. cerevisiae deletion strains, locus YNL067W, strain RPL9B, hits give low values 1.01 | S. cerevisiae deletion strains, locus YNL071W, strain lat1, hits give low values 0.99 | S. cerevisiae deletion strains, locus YNL128W, strain TEP1, hits give low values 1.01 | S. cerevisiae deletion strains, locus YNL153C, strain GIM3, hits give low values 1.01 | S. cerevisiae deletion strains, locus YNL183C, strain NPR1, hits give low values 0.886 | S. cerevisiae deletion strains, locus YNL209W, strain ssb2, hits give low values 0.989 | S. cerevisiae deletion strains, locus YNL233W, strain BNI4, hits give low values 1.01 | S. cerevisiae deletion strains, locus YNL248C, strain rpa49, hits give low values 0.98 | S. cerevisiae deletion strains, locus YNL250W, strain rad50, hits give low values 1 | S. cerevisiae deletion strains, locus YNL271C, strain bni1, hits give low values 1.03 | S. cerevisiae deletion strains, locus YNL298W, strain CLA4, hits give low values 1.02 | S. cerevisiae deletion strains, locus YNL307C, strain MCK1, hits give low values 1.03 | S. cerevisiae deletion strains, locus YNL322C, strain KRE1 (second series), hits give low values 0.995 | S. cerevisiae deletion strains, locus YNL322C, strain KRE1, hits give low values 1 | S. cerevisiae deletion strains, locus YNR049C, strain mso1, hits give low values 0.959 | S. cerevisiae deletion strains, locus YNR052C, strain pop2, hits give low values 1.01 | S. cerevisiae deletion strains, locus YOL006C, strain TOP1, hits give low values 1.09 | S. cerevisiae deletion strains, locus YOL012C, strain htz1 0.924 | S. cerevisiae deletion strains, locus YOL147C, strain pex11, hits give low values 1.02 | S. cerevisiae deletion strains, locus YOR001W, strain rrp6, hits give low values 1.01 | S. cerevisiae deletion strains, locus YOR061W, strain CKA2, hits give low values 1.01 | S. cerevisiae deletion strains, locus YOR069W, strain VPS5, hits give low values 1 | S. cerevisiae deletion strains, locus YOR070C, strain gyp1, hits give low values 0.996 | S. cerevisiae deletion strains, locus YOR080W, strain dia2, hits give low values 0.986 | S. cerevisiae deletion strains, locus YOR083W, strain WHI5, hits give low values 0.97 | S. cerevisiae deletion strains, locus YOR106W, strain vam3, hits give low values 0.964 | S. cerevisiae deletion strains, locus YOR136W, strain idh2, hits give low values 1.01 | S. cerevisiae deletion strains, locus YOR144C, strain elg1, hits give low values 1.02 | S. cerevisiae deletion strains, locus YOR184W, strain ser1, hits give low values 1.02 | S. cerevisiae deletion strains, locus YOR231W, strain MKK1, hits give low values 0.994 | S. cerevisiae deletion strains, locus YOR265W, strain rbl2, hits give low values 1.01 | S. cerevisiae deletion strains, locus YOR270C, strain vph1, hits give low values 1.01 | S. cerevisiae deletion strains, locus YOR290C, strain snf2, hits give low values 0.974 | S. cerevisiae deletion strains, locus YOR316C, strain cot1, hits give low values 1.02 | S. cerevisiae deletion strains, locus YPL051W, strain arl3, hits give low values 0.989 | S. cerevisiae deletion strains, locus YPL055C, strain LGE1, hits give low values 1.01 | S. cerevisiae deletion strains, locus YPL078C, strain atp4, hits give low values 0.978 | S. cerevisiae deletion strains, locus YPL106C, strain sse1, hits give low values 0.949 | S. cerevisiae deletion strains, locus YPL240C, strain hsp82, hits give low values 1 | S. cerevisiae deletion strains, locus YPL241C, strain CIN2, hits give low values 1 | S. cerevisiae deletion strains, locus YPL256C, strain CLN2, hits give low values 0.99 | S. cerevisiae deletion strains, locus YPR119W, strain clb2, hits give low values 1.02 | S. cerevisiae deletion strains, locus YPR141C, strain kar3, hits give low values 1.02 | S. cerevisiae deletion strains, locus YPR163C, strain tif3, hits give low values 1.04 | S. cerevisiae deletion strains, locus YPR167C, strain met16, hits give low values 1.01 | S. cerevisiae deletion strains, strain wtn01, hits give low values 1.01 | S. cerevisiae strains, strain wild type, hits give low values 1
